Experimental data published in PubChem BioAssay AID463173 (ICCB-Longwood Screening Facility, Harvard Medical School, 2010).
The whole screen tested about 52,000 compounds, of which about 4,300 (8.3%) were called active. No stated cut-off is given here; in the data, active means survival mostly below about 52% (no sharp cut-off); inactive means mostly above about 56%. For the sample, actives were picked, then their nearest neighbours and some compounds at random.

Tested on: DeltatarO mutant
Assay: growth inhibition of S. aureus wild type versus tarO mutant, primary screen, teichoic acid synthesis inhibitors, RN4220, OD600 (AID 463173)
Settings: OD600, 18 h, hits give low values, screened at 18.75 µg/mL (by protocol)

SMILES | survival
Cc1ccc(-c2onc(C)c2C)cc1S(=O)(=O)NCc1cccs1 | 91% (inactive)
O=C(NC1CCS(=O)(=O)C1)Sc1ccccc1 (stereo unspecified) | 96% (inactive)
COC(=O)CSc1ccc2nnc(CCNS(=O)(=O)c3ccccc3)n2n1 | 118% (inactive)
Cc1cccc(NC(=O)Cn2nc(N3CCN(c4ccccc4)CC3)ccc2=O)c1C | 87% (inactive)
COc1ccc2c(c1)c1c(c(=O)n(Cc3ccccc3)c(=O)n1CC(=O)Nc1c(C)cccc1C)n2C | 72% (inactive)
CCOc1ccc(C(=O)N2CCN(c3ccccc3)CC2)cc1 | 78% (inactive)
COC(=O)c1ccc(Cn2c(SCc3ccc(F)cc3)nc3ccncc32)cc1 | 54% (inactive)
Cc1cccc(NC(=O)c2c(Br)sc3c2CCCC3)c1 | 3% (active)
COc1ccc(Cl)cc1C1CC(=O)Nc2cc3c(cc21)OCCO3 (stereo unspecified) | 102% (inactive)
COC(=O)CSc1nnc(-c2cccc(O)c2)o1 | 82% (inactive)
Cn1c2ccccc2c2c(C(=O)N3CCN(c4ccc(F)cc4)CC3)cn(C3CCCCC3)c(=O)c21 | 132% (inactive)
NS(=O)(=O)c1ccc(NC(=O)c2ccc3c(c2)CCN3S(=O)(=O)c2ccccc2)cc1 | 43% (active)
Cc1ccc(NC(=O)CCS(=O)(=O)c2cccc3nsnc23)c(C)c1 | 61% (inactive)
COc1ccc(-c2cn3nc(N4CCCC(C(=O)Nc5cc(C)ccc5C)C4)sc3n2)cc1 (stereo unspecified) | 76% (inactive)
CCOCCc1nnc(NC(=O)C(=O)c2cc(C)n(-c3ccc(Cl)cc3)c2C)s1 | 60% (inactive)
CC(C)CC(=O)Nc1nc2c(s1)CC(C(C)(C)C)CC2 (stereo unspecified) | 102% (inactive)
O=c1[nH]c2ccc(S(=O)(=O)Nc3cc(Cl)ccc3O)cc2o1 | 86% (inactive)
Cc1cc2c(=O)c(C(=O)c3ccncc3)cn(CC(=O)Nc3cccc(C)c3C)c2cc1C | 94% (inactive)
COc1ccc(C(=O)Nc2nc3c(s2)CCc2cc(OC)ccc2-3)cc1 | 35% (active)
COc1ccc(CNC(=O)C2CCN(S(=O)(=O)N3CCC(C)CC3)CC2)c(OC)c1 | 89% (inactive)
Cc1nc(SCC(=O)OCN2C(=O)c3ccccc3C2=O)n[nH]1 | 80% (inactive)
Cc1cc(NC(=O)CCNS(=O)(=O)c2cccc3nsnc23)ccc1Br | 102% (inactive)
Cc1ccc2cc(C(c3nnnn3C3CCCC3)N3CCCc4ccccc43)c(=O)[nH]c2c1 (stereo unspecified) | 97% (inactive)
Cc1ccccc1C(=O)Nc1cccc(C(=O)OCc2cc(=O)n3ccsc3n2)c1 | 72% (inactive)
COc1ccc(C(c2c(C)n(C)n(-c3ccccc3)c2=O)c2c(C)n(C)n(-c3ccccc3)c2=O)cc1O | 84% (inactive)
O=C(Nc1ccc(OC(F)(F)F)cc1)c1noc2c1CCCC2 | 65% (inactive)
